# From PubChem
# Only some compounds are listed: those with a hit (about 0.43% of all), similar ones and a draw of the others.
# Rtt109 Vps75 – inhibitors of Candida albicans Rtt109/Vps75 histone acetyltransferase. AID 540336. purified Rtt109/Vps75, ThioGlo CoA-SH fluorescence, 4 h. Q5AAJ8. actives 0.16% (n = 330,000). inhibition, % at 34.9 µM;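 active = inhibition of at least 50% in every replicate; inconclusive = best replicate reaches 50% inhibition but some replicates fall short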
# Target sequence (Q5AAJ8 whole entry, looked up): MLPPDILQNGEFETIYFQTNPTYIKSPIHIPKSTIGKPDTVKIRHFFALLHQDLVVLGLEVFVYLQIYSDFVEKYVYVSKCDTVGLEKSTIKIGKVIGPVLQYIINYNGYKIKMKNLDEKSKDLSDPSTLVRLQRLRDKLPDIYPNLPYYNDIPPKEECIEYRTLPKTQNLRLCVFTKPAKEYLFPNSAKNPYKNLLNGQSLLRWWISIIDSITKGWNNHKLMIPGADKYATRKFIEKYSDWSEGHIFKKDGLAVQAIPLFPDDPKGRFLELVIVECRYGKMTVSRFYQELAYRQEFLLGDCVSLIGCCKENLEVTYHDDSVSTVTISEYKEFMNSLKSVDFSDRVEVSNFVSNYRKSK
# PKA-R2B act – PKA-R2B complex activation; PKA-R2B holoenzyme dissociation, Cy5-IP20 fluorescence polarization; R2B truncated from residue 108, S112A mutant; 0% DMSO only, 100% 113 µM cGMP; P22694+P31323; activation, % at 11.4 µM; actives 0.079% (n = 340,000);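 active = activation above a cutoff set at the mean over all compounds plus 3 SD, cut at about 18% in these data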;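 also: higher means more holoenzyme dissociation and a rise in polarization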
# HDAC3 inhib – human HDAC3 inhibition. O15379. recombinant HDAC3, fluorogenic peptide/trypsin coupled, fluorescence. inhibition, % at 8.3 µM. actives 0.15% (n = 320,000). AID 2718; in the data active = inhibition above about 26%, passing the limit was not always enough; inconclusive = no clear call, values can overlap the other calls
# PKA-R1A activ – PKA-R1A complex activation. P00514+P68181. PKA-R1A dissociation, Cy5-IP20 fluorescence polarization; scaled: DMSO 0%, 113 µM cGMP 100%. activation, % at 11.4 µM. actives 0.083% (n = 340,000). AID 504707;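 active = percent activation above the mean of all tested compounds plus 3 SD, cut at about 19% in these data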;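 also: higher means more PKAc released from R1A so a rise in polarization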
# The depositor's hits bear a star; u = inconclusive; x = not tested or not shown; + = active, no number.
SMILES,Rtt109 Vps75,PKA-R2B act,HDAC3 inhib,PKA-R1A activ
O=C(CSc1nnc(Cc2cccs2)n1C1CCCCC1)N1CCN(C(=O)c2ccco2)CC1,51*,7,9,-6
CN(C)CC/C=C1\c2ccccc2Sc2ccc(Cl)cc21,28,3,-2,1
CN(Cc1cnn(Cc2ccccc2)c1)C(=O)CN=C1NS(=O)(=O)c2ccccc21,20,-18,-2,-17
O=C(COc1ccc(F)cc1)Nc1nnc(S(=O)(=O)N2CCCC2)s1,-6,-14,-5,-7
COc1ccc(OC)c(NC(=O)CCNS(=O)(=O)c2cccs2)c1,-10,-4,4,-2
N=C(N)c1ccc(Cl)cc1,-2,3,-1,-1
CCOC(=O)C1=C(C)Nc2ccc(C)cc2S1,6,-13,11,-3
CC1=NN(c2nc(-c3ccc(F)cc3)cs2)C(=O)C1,-1,2,-3,-6
O=C(NCCNC(=O)c1cc(OCC(F)(F)F)ccc1OCC(F)(F)F)Nc1cccc(C(F)(F)F)c1,0,-4,36*,1
Cc1cc(OCC(F)(F)C(F)(F)C(F)(F)C(F)(F)C(F)(F)C(F)F)nc(N)n1,-6,-9,x,-11
COC(=O)C(C)Sc1n[nH]c(=S)s1 (stereo not drawn),7,0,31*,6
O=C(COC(=O)CCNS(=O)(=O)c1ccccc1)NNC(=O)c1ccccc1,-2,-7,3,2
C=CCc1c(O)nc(SCC(=O)c2ccccc2)[nH]c1=O,-21,7,37*,3
CCOC(=O)CSc1n[nH]c(NC(=O)c2ccccc2)n1,-10,-5,u,3
O=C(CCS(=O)(=O)c1ccccc1)Nc1nc2c(s1)COc1ccccc1-2,-4,-5,x,-10
NC(=O)c1ccc(OCC(F)(F)C(F)(F)C(F)(F)C(F)(F)C(F)(F)C(F)F)cc1,-4,-9,31*,-10
CCCOC(=O)c1ccc(OC(=O)c2ccco2)cc1,4,5,33*,-4
Cc1cc(C)cc(NC(=O)NC(C)C2CCCO2)c1 (stereo not drawn),56*,-6,2,-16
C=CCC[C@H](Cc1ccc(F)cc1)C(=O)OC[C@@H](Cc1c[nH]c2ccccc12)NC(=O)[C@@H](CC=C)CC(=O)N(CCO)Cc1ccccc1,-4,-8,40*,-17
CC(C)(C)OC(=O)N[C@@H](Cc1ccccc1)c1nnc(SCC(N)=O)o1,-8,5,0,-6
CN(CC(=O)Nc1ccc(Cl)cc1)C(=O)c1cccc(S(=O)(=O)NCc2ccccc2)c1,60*,-9,6,-11
C[C@H](NC(=O)c1ccco1)C(=O)Nc1ccc(S(=O)(=O)N2CCCC2)cc1,55*,5,-3,7
C=CCOc1ccc(/C(O)=C2\C(=O)C(=O)N(CCOC)C2c2cccnc2)cc1 (stereo not drawn),60*,-2,-3,-7
C[C@@]12CC(=O)NC1N(C(=O)c1cccc(C(F)(F)F)c1)C(c1ccccc1OC(=O)c1cccc(C(F)(F)F)c1)C2 (stereo partly drawn),4,-6,42*,-6
O=C1/C(=C/c2ccc(F)cc2)SC(=S)N1CC(=O)N1CCCCC1c1cccnc1 (stereo not drawn),53*,0,-1,-8
SMILES,Rtt109 Vps75,PKA-R2B act,HDAC3 inhib,PKA-R1A activ
Cc1nc(-c2ccc3c(c2)OCCCO3)cs1,-9,6,41*,2
CCn1c(CCNC(=O)c2cccs2)nnc1SCC(=O)c1ccc(OC)cc1,-11,-2,27*,0
CC#CCN(CC#CC)S(=O)(=O)c1ccc(-n2cnnn2)c(OC)c1,54*,2,-1,7
O=C(CNC(=O)c1ccc(F)cc1)c1ccc(Cl)cc1,52*,1,1,5
O=C(CSc1nnc(SCc2cccc3ccccc23)s1)c1ccc2c(c1)OCO2,-12,11,38*,7
COCCNC(=O)C(c1ccc(O)cc1)N(Cc1ccccc1)C(=O)CCC(=O)Nc1ccccn1 (stereo not drawn),58*,-6,-4,-11
Cc1occc1C(=O)Nc1nnc(-c2cccs2)s1,-5,-9,7,-4
CCOC(=O)CSc1n[nH]c(NC(=O)c2ccc(F)cc2)n1,4,1,50*,0
COc1ccc(Cn2ccnc2)cc1[N+](=O)[O-],-3,-15,-5,-6
Cc1ccc(S(=O)(=O)CCC(=O)c2cccc([N+](=O)[O-])c2)cc1,+,10,-6,3
O=S(=O)(NCc1cccs1)c1ccc(Br)cc1,8,6,1,-9
COc1ccc(S(=O)(=O)N(C)C)cc1NC(=O)Cc1ccc(S(=O)(=O)N2CCOCC2)s1,51*,-6,x,-15
O=C(CSC(=S)N1CCCC1)c1ccccc1,-10,7,4,-1
Oc1ccccc1CNc1cnc2ccccc2c1,57*,-22,-7,-6
Cc1ccc(CN2CCC(C(=O)Nc3ccc(Oc4cccnc4)cc3)CC2)cc1,-1,-5,x,13
NC(=O)C1CCN(c2oc(-c3ccccc3)nc2S(=O)(=O)c2ccc(Br)cc2)CC1,1,-8,-3,1
O=c1oc(-c2cccnc2)nc2ccccc12,5,-7,u,-6
COc1ccc2ccccc2c1C1CC(=O)N2CN(C3CCCCC3)CSC2=C1C#N (stereo not drawn),11,-15,43*,-4
O=C1C(Cl)=C(N2CCOCC2)C(=O)N1c1cccc(Cl)c1,-2,-1,5,-5
COc1ccccc1NC(=O)c1cc(Sc2nncn2C)nc2ccccc12,7,-7,4,-12
CNC(=O)C1C(=S)NC(N)=C(C#N)C1c1ccccc1 (stereo not drawn),-7,2,7,-15
COC(=O)[C@H](CC(C)C)NS(=O)(=O)N(Cc1ccccc1)[C@@H](CC(C)C)C(=O)OC,-16,1,31*,7
O=C(Cc1ccccc1)c1ccc(O)cc1O,1,12,x,1
COC(=O)c1nc(NC(=O)c2cc(OC)c(OC)c(OC)c2)n[nH]1,-4,6,39*,0
Cc1ccc(S(=O)(=O)N2CCC(NC(=O)OC(C)C)CC2)cc1,x,1,5,-5
SMILES,Rtt109 Vps75,PKA-R2B act,HDAC3 inhib,PKA-R1A activ
N#Cc1c(-c2ccccc2)nc(SCC(=O)N(c2ccccc2)c2ccccc2)[nH]c1=O,26,8,3,7
CC(NC(=O)Nc1ccc2c(c1)OCO2)C1CCCO1 (stereo not drawn),-4,0,2,-6
Cc1nnc(Sc2cc(NCCCO)c([N+](=O)[O-])c3nonc23)s1,+,-8,x,-8
COc1cccc(-c2nn(C)c3sc(C(=O)N4CCN(c5ccccn5)CC4)cc23)c1,51*,-24,12,-10
Nc1nc(-c2ccco2)nn1C(=O)c1ccccc1,-8,-4,35*,-7
O=C(Oc1ccc(-n2cnnn2)cc1)c1ccco1,-1,3,36*,-9
CCOC(=O)C(O)(NC(=O)c1cccnc1)C(F)(F)F (stereo not drawn),6,3,42*,-4
C=CC[C@@H](CC(=O)NCCO)C(=O)N[C@@H](COC(=O)[C@@H](CC=C)Cc1ccc(F)cc1)Cc1c[nH]c2ccccc12,7,-6,26*,4
CCOc1cc(C(=O)OC(C(=O)NC(=O)NC)c2ccccc2)ccc1OCC(=O)N1CCOCC1 (stereo not drawn),-2,7,27*,4
